Assay outcomes from PubChem.
JMJD2A Tudor: inhibitors of human JMJD2A Tudor domain; O75164; Potency, µM (top dose mostly 114 µM), usual class: inhibitors; AlphaScreen JMJD2A-Tudor / H3K4me3 peptide binding; AID 504339; 4.4% of 390,000 active; note: nearly all actives have a fitted effect of over 50% in size
G9a block: blocks human histone lysine methyltransferase G9a; Q96KQ7; G9a H3K9 monomethylation, AlphaScreen, 2 h; Potency, µM (doses to about 102 µM), most hits filed as inhibitors; 8.8% of 350,000 active; note: nearly all actives have a fitted effect of over 75% in size
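Using a bead-based AlphaScreen, monomethylated H3K9 product from 2 h room-temperature reactions (G9a 20 nM, peptide 500 nM, SAM 20 uM) was detected with 0.5 ug/mL rabbit anti-H3K9me1 antibody.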
L3MBTL1 inh: inhibitors of human L3MBTL1; Q9Y468; AlphaScreen L3MBTL1–H3K9me1 peptide binding; 0.66% of 230,000 active; Potency, µM (titrated, usually from 57.1 µM), most hits filed as inhibitors; note: nearly all actives have a fitted effect of over 60% in size
Target sequence (Q9Y468 whole entry, looked up): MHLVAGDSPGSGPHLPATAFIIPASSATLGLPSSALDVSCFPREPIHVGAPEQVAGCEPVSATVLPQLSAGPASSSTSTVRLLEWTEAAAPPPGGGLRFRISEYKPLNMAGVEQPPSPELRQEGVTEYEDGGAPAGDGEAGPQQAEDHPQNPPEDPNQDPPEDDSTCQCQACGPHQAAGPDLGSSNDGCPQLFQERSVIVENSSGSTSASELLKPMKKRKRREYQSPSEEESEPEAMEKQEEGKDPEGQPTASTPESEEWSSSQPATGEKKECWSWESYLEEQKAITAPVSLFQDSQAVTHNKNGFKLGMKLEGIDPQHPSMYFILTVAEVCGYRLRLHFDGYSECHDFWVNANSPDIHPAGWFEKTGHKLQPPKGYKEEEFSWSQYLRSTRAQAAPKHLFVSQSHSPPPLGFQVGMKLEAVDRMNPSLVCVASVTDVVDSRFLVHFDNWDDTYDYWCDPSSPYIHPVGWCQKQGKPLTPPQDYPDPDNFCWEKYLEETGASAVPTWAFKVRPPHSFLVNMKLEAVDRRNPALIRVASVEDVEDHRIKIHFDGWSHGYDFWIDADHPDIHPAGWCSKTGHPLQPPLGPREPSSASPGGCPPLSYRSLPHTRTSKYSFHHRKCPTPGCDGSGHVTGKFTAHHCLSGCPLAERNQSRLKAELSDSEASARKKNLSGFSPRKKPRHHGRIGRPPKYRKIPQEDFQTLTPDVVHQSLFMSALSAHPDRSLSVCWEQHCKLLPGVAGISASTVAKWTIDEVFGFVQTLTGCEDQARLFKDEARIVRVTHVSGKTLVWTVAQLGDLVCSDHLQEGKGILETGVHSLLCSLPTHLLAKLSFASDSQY
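Displacement of a biotinylated histone H3(1-15) peptide monomethylated at Lys9 (75 nM) from L3MBTL1 (50 nM) was measured by AlphaScreen after a 30 min room-temperature compound incubation; cefsulodin titration served as intraplate control.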
HP1b chromo inh: inhibitors of HP1-beta chromodomain binding to methylated histone tails; P83916; AlphaScreen HP1-beta / biotin-H3K9me3 peptide binding; Potency, µM (doses to about 114 µM), most hits filed as inhibitors; 0.56% of 390,000 active; AID 540317; note: nearly all actives have a fitted effect of over 70% in size
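Compound inhibition of the preformed complex between 50 nM HP1-beta and 50 nM biotinylated H3K9me3 peptide was read by AlphaScreen. Buffer was PBS pH 7.4 with 0.01% Tween-20. Incubations ran 30 min at room temperature, with 10 ug/mL donor/acceptor beads.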
BAZ2B inh: inhibitors of human BAZ2B bromodomain; 4.4% of 360,000 active; Potency, µM (series often up to 114 µM), usual class: inhibitors; Q9UIF8; AlphaScreen BAZ2B-H3K14Ac peptide displacement; note: nearly all actives have a fitted effect of over 60% in size
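Inhibition is scored as reduced AlphaScreen emission. The BAZ2B/b-H3(5-23)K14Ac complex (50 nM each) in PBS pH 7.4, 0.01% Tween-20 meets compound (up to 110 uM) for 30 min at RT before bead addition.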
A number is an active result; 0 = inactive; ? = inconclusive; - = no result given; [ ] = another dose, or the depositor's remark. Hits are enriched below; roughly 11% of the tested compounds scored in any of these assays. Calls come from the whole dose curve; as a rule, active = well fitted inhibition curve with a large enough effect; inconclusive = small, poorly fitted or top-dose-only effect; inactive = no such curve, though single readings can be large or run the other way.

SMILES | JMJD2A Tudor | G9a block | L3MBTL1 inh | HP1b chromo inh | BAZ2B inh
COc1ccc(-n2nc3c(N4CCCC(C(=O)NCc5ccccc5C)C4)nnc(C)c3c2C)cc1 (stereo not given) | 0 | ? | 0 | 0 | 50.1µM
CC(Sc1nc(N2CCOCC2)c2c(c1C#N)CC(C)(C)OC2)C(=O)Nc1ccccc1 (stereo not given) | 0 | 5.6µM | 0 | 0 | 0
COc1cc2ccccc2cc1C(=O)N(CCN(C)C)c1nc2ccc(Br)cc2s1 | ? | 25µM | - | ? | ?
Cc1occc1C(=O)Nc1ccc(S(=O)(=O)N2CCN(C)CC2)cc1 | 0 | 56.2µM | 0 | 0 | 0
CCOc1ccc(CCNC(=O)/C=C/c2ccco2)cc1OCC | 0 | 35µM | - | 0 | ?
Cc1cc[n+](-c2ccccc2)c2ccccc12 | 0 | 25µM | 0 | 0 | 0
CCOCCCn1c(SCC(=O)Nc2ccccc2Cl)nc2c(oc3ccccc32)c1=O | 0 | 0 | - | 0 | 0
CC(C)=CCC12Oc3cc(O)ccc3C1(O)Oc1cc(O)c([C@H]3C=C(C)CC(c4ccc(O)cc4O)[C@H]3C(=O)c3ccc(O)cc3O)c(O)c1C2=O (stereo not given in full) | 40µM | - | - | 0 | -
CCSc1ccccc1C(=O)NCCCn1ccnc1 | 0 | 20µM | 0 | 0 | 0
O=C1CCCN1CC(O)CS(=O)(=O)Cc1ccc(Cl)c(Cl)c1 (stereo not given) | 0 | 0[2.33 µM] | - | 0 | 0
O=C(Nc1ccc(F)cc1C(F)(F)F)C1CCN(c2ncccn2)CC1 | 0 | 0 | - | 0 | 0
O=C(NCCO)/C(=C/c1ccco1)NC(=O)c1ccco1 | 0 | - | - | 0 | -
Cc1cc(C(C2C(=O)CC(C)(C)CC2=O)C2C(=O)CC(C)(C)CC2=O)cc(C)c1OC(F)F | 0 | 32µM | - | 0 | 0
O=[N+]([O-])c1ccc(-c2cnc(SCc3ccccc3Cl)[nH]2)cc1 | ? | 35µM | 0 | ? | 32µM
CC1=C/C(=C(/c2cc(C)c(O)c(Br)c2)c2ccccc2S(=O)(=O)O)C=C(Br)C1=O | ? | 0[2.33 µM] | - | 32µM | 18µM
Clc1ccc(-c2csc(N/N=C\c3cccnc3)n2)cc1 | 0 | 10µM | 0 | 0 | 0
CN(C)CCN(C(=O)c1ccc2ccccc2c1)c1nc2c(F)cccc2s1 | ? | 40µM | - | 0 | 0
S=c1[nH]nc(-c2ccccn2)n1/N=C/c1ccco1 | 7.1µM | - | 20µM | 0 | 8.9µM
Cc1ccc(NC(=O)C(=O)NCC(c2cccnc2)N2CCN(Cc3ccccc3)CC2)cc1C (stereo not given) | 0 | 0 | - | 0 | 0
CC(C)CNC(=O)COC(=O)c1c2c(nc3ccccc13)CCC2 | 0 | ? | - | 0 | 56.2µM
Cc1ccc2oc(C(=O)Nc3ccc(S(=O)(=O)Nc4nc(C)cc(C)n4)cc3)cc(=O)c2c1 | 0 | ? | - | 0 | 0
COc1cccc(CCN2CCC(CNS(=O)(=O)c3cc(-c4cc(C)no4)ccc3OC)CC2)c1 | 0 | 0 | - | 0 | 0
CCC(Sc1nc(-c2ccccc2)cc(=O)[nH]1)C(=O)O (stereo not given) | 0 | 0 | 0 | 0 | 0
S=C(Nc1ccccn1)c1ccccn1 | 5.01µM | ? | - | 12.6µM | 10µM
CCOC(=O)c1c(C)c(-c2ccccc2)n(CC(=O)Nc2ccc(OCC)cc2)c1C | 0 | 0 | - | 0 | 0
SMILES | JMJD2A Tudor | G9a block | L3MBTL1 inh | HP1b chromo inh | BAZ2B inh
CCN(CC)S(=O)(=O)c1ccc(C(=O)NCCSc2c(-c3ccc(C)cc3)[nH]c3ccccc23)cc1 | 0 | 0 | - | 0 | 0
COc1cc(CNCCN2CCOCC2)ccc1OCc1c(Cl)cccc1Cl | - | ? | 0 | - | 0
Nc1ncc(S(=O)(=O)NCc2cccc(Cl)c2)cn1 | 0 | 0 | - | 0 | 0
CC(C)(C)Nc1nc(C#N)nc(Nc2ccccc2)n1 | 0 | - | - | - | -
CCc1nnc(NC(=O)CSc2sc3c(O)cc(=O)[nH]c3c2C#N)s1 | 20µM | 10µM | - | 40µM | 20µM
Cc1ccc(NC(=O)CN(C)C(=O)CSc2nncn2C)cc1 | 0 | 0 | - | 0 | 0
COc1ccc(C2C=C(Nc3ccccc3)C(=O)N2c2ccccc2)cc1OC (stereo not given) | 0 | 8.9µM | 0 | 0 | 0
CCOc1cc(C2C(C(=O)OC)=C(C)NC3=C2C(=O)c2ccccc23)c(Br)cc1OC (stereo not given) | 0 | 0 | - | 0 | 0
CN(CC(=O)Nc1ccc(Cl)cc1)C(=O)CCc1nc2sc3c(c2c(=O)[nH]1)CCCC3 | 0 | 50µM | ? | 0 | 0
COc1cc2c(cc1OC)C(C)N(C(=O)c1cc3n(n1)C(C(F)(F)F)CC(c1ccco1)N3)CC2 (stereo not given) | ? | 18µM | 0 | 0 | ?
O=C(NC1CCCCC1)N1CCN(Cc2nc3ccccc3c(=O)[nH]2)CC1 | 10µM | - | - | 0 | -
Cn1c(=O)c(Oc2ccc(Cl)cc2)c(O)c2ccccc21 | 0 | 79.4µM | 0 | 0 | 0
COCC(C)OC(=O)C(C#N)c1nc2ccccc2nc1N1CCN(Cc2ccccc2)CC1 (stereo not given) | 0 | 45µM | 0 | 0 | ?
COc1cccc(N2CCN(C(=O)CSc3ccc(F)cc3)CC2)c1 | 0 | 0 | - | 0 | 0
CCOc1ccc(CCNC(=O)CCCn2nc(C)c3sc4ccccc4c3c2=O)cc1 | 0 | 0 | - | 0 | 0
COCCNC(=O)c1ccc2c(c1)NC(=O)C(CS(=O)(=O)Cc1ccc(F)cc1Cl)N2 (stereo not given) | 0 | ? | - | 0 | 0
CCS(=O)(=O)n1nc(-c2ccc(C)cc2)nc1N | 0 | 0[12.7 µM] | 0 | 0 | 0
COc1ccc(N=Nc2cc(C)c(O)c(CN3CCCCC3)c2)cc1 | 22µM | 11µM | ? | 28µM | 13µM
Cn1c(O)c(C2=c3ccccc3=NC2=O)[nH]c1=S | 0 | 0 | 0 | 0 | ?
COc1ccccc1NC(=S)NCCc1ccccc1 | 0[11.4 µM] | 0[12.7 µM] | 0 | 0 | 0
COc1ccccc1C(=O)NCCC(=O)N(C)CC(=O)Nc1ccc(N2CCOCC2)cc1 | 0 | 44.7µM | 0 | 0 | 0
COc1cc(C(=O)NCC(c2ccc(N(C)C)cc2)N2CCc3ccccc32)cc(OC)c1OC (stereo not given) | 16µM | 18µM | - | ? | 13µM
CCc1ccc2[nH]c(=O)c(C(c3nnnn3Cc3ccco3)N3CCC(C)CC3)cc2c1 (stereo not given) | 0 | 56µM | - | 0 | 0
COc1ccc(Nc2cc(C(=O)NCCCN3CCN(c4ccc(OC)cc4)CC3)c3ccccc3n2)cc1 | 22.4µM | 11.2µM | - | ? | 14.1µM
COC(=O)CCN(Cc1ccco1)S(=O)(=O)c1ccc(F)cc1Br | 0 | - | - | 0 | -
SMILES | JMJD2A Tudor | G9a block | L3MBTL1 inh | HP1b chromo inh | BAZ2B inh
CC1=C(c2ccc(C(C)C)cc2)S(=O)(=O)NC1=NCCCN1CCN(c2ccccc2F)CC1 | 0 | 0 | - | 0 | 0
CCOC(=O)c1scc(-c2ccccc2)c1S(=O)(=O)N1CCN(c2ccc(Cl)cc2)CC1 | 0 | 13µM | - | 0 | 0
CCCCN(C(=O)c1ccccc1F)c1c(N)n(CCC)c(=O)[nH]c1=O | 79µM | 0 | - | 0 | 0
COc1ccc(/C=N/Nc2nccnc2Cl)c(OC)c1 | 0[11.4 µM] | - | 0 | 0 | ?
COc1ccc2c(c1)c(=O)oc1c(C)c(OCc3ccc(C(=O)O)cc3)ccc12 | 50µM | ? | - | 0 | 50µM
CCCCOC(=O)c1ccc(NC(=O)Cn2nnc3sc4c(c3c2=O)CCCC4)cc1 | 0 | 0 | - | 0 | 0
COc1cccc(CC(=O)OC(C)C(=O)Nc2ccc(N3CCOCC3)cc2)c1 (stereo not given) | 0 | 50.1µM | 0 | 0 | 0
CC1(C)CC(=O)C(C(C2=C(O)CC(C)(C)CC2=O)c2ccc(Br)s2)C(=O)C1 (stereo not given) | 0 | ? | 0 | 0 | 0
